For assay [1], the target named is human Norepinephrine Transporter (NET), SLC6A2 (gene 6530) (UniProt P23975). The assay is described as follows: NVS_TR_hNET: NovaScreen (NVS) Transporter Assay for human Norepinephrine Transporter (NET) (AID 2283377).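 For AC50: displacement of radioligand from human NET seen as loss of scintillation signal.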 Summed up:
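Cell-free radioligand binding using CHO-derived membrane protein expressing human NET, read by filter scintillation counting 1 h after dosing; loss of signal vs DMSO. Initial duplicate screen at 25 uM, actives retested in concentration series.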

Assay [2] concerns the target Estrogen receptor (Homo sapiens) (UniProt P03372). Description: OT_ERa_GFPERaERE_0480: Odyssey Thera (OT) 8-hour HeLa Transcription Induction Assay for Estrogen Receptor (AID 2283381; active = hit-call score of the fitted dose curve at least 0.9, where 1 is the maximum; inactive = score below 0.9). The essentials: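 HeLa cells dosed with compound and imaged by fluorescence microscopy at 8 h; GFP induction from an ERE reporter quantified by high-content image analysis and fitted as gain of signal against DMSO baseline.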

Assay [3] shares this target. The assay is described as follows: OT_ERa_GFPERaERE_0120: Odyssey Thera (OT) 2-hour HeLa Transcription Induction Assay for Estrogen Receptor (AID 2283382). The essentials:
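HeLa cells were dosed with test chemical and read 2 hours later for GFP-ERα/ERE-linked fluorescent protein induction by fluorescence microscopy. Gain-of-signal was fitted relative to DMSO baseline, quantified by high content image analysis.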

For assay [4], the target named is Retinoic acid receptor RXR-alpha (Homo sapiens) (UniProt P19793). Description: OT_NURR1_NURR1RXRa_0480: Odyssey Thera (OT) 8-hour HEK293T Protein Complementation Assay for Nurr1/retinoid X receptor (RXR) (AID 2283385). Summed up:
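HEK293T cells expressing Nurr1 and RXRα fused to reporter fragments were dosed with compound for 8 hours. Complex formation was read as fluorescence intensity and analysed as gain of signal against DMSO as baseline.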

The target is the same in assay [5]. Description: OT_NURR1_NURR1RXRa_1440: Odyssey Thera (OT) 24-hour HEK293T Protein Complementation Assay for Nurr1/retinoid X receptor (RXR) (AID 2283386). The essentials: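 HEK293T cells were dosed with compound and read 24 h later by fluorescence intensity in a protein-fragment complementation format, where Nurr1–RXRα interaction reconstitutes a split reporter. Activity was fitted as gain of signal relative to DMSO baseline.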

Assay [6] deals with mouse Estrogen Receptor alpha (Era), Esr1 (gene 13982) (UniProt P19785). Description: NVS_NR_mERa: NovaScreen (NVS) Nuclear Receptor Binding Assay for mouse Estrogen Receptor alpha (Era) (AID 2283378).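 Note: hit means loss of bound radioligand signal relative to DMSO.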 The essentials: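 Test chemicals competed against a specific radioligand for binding to cell-free mouse Era. Duplicate wells at 25 uM were read 18 hours later by filter-based radiodetection, with loss of signal against DMSO scored as activity.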
Sequence of mouse Estrogen Receptor alpha (Era), Esr1 (gene 13982) (P19785 whole entry, looked up): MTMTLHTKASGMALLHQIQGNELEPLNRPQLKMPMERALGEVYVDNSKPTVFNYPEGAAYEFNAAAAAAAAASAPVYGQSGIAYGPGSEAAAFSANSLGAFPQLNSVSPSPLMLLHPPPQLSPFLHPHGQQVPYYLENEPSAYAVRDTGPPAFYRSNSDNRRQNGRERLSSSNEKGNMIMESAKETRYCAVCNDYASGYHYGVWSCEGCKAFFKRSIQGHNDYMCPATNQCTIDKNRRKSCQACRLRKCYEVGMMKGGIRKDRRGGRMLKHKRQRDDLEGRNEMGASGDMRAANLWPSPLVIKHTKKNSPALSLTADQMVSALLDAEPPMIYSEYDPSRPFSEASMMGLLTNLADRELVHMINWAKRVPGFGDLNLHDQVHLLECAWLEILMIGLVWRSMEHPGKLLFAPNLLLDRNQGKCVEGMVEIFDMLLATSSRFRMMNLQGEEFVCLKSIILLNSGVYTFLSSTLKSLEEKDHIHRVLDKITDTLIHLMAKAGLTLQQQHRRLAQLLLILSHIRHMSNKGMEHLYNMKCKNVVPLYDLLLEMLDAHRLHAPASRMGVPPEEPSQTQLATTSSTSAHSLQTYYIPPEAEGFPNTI

Assay [7] concerns the target Estrogen receptor beta (Homo sapiens) (UniProt Q92731). Description: OT_ER_ERbERb_1440: Odyssey Thera (OT) 24-hour HEK293T Protein-Complementation Assay for Estrogen Receptor-beta/-beta Homodimer (AID 2283380).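 Note: scored as signal increase over DMSO baseline for both agonists and antagonists.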 The essentials: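 HEK293T cells stably expressing ER beta LBD (aa 310-547) homodimer fragment-complementation reporter, dosed 24 h. Cells formaldehyde-fixed, Draq5-stained; gain in nuclear (agonist) or nuclear plus cytoplasmic (antagonist) fluorescence versus DMSO read by laser scanning cytometry.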

Assay [8] addresses Agonist Androgen Response Element (ARE), AR (gene 367) (UniProt P10275). Description: OT_AR_ARELUC_AG_1440: Odyssey Thera (OT) 24-hour CHO-K1 Luciferase Assay for Agonist Androgen Response Element (ARE) (AID 2283379). The essentials: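 CHO-K1 cells carrying an ARE-driven luciferase reporter were exposed to compounds for 24 h. Luminescence was then read after adding a D-luciferin/ATP mix, and activity was scored as a gain in signal over DMSO vehicle.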

The target in assay [9] is human Dopamine Transporter (DAT), SLC6A3 (gene 6531) (UniProt Q01959). Description: NVS_TR_hDAT: NovaScreen (NVS) Transporter Assay for human Dopamine Transporter (DAT) (AID 2283374).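 Note: activity means loss of bound radioligand signal relative to DMSO.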 Summed up: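 Cell-free radioligand displacement binding at human DAT, 1 h after dosing, with filtration and scintillation counting. Primary screen in duplicate at 25 uM, actives then in concentration series. Loss of bound signal versus DMSO scored.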
Sequence of human Dopamine Transporter (DAT), SLC6A3 (gene 6531) (Q01959 whole entry, looked up): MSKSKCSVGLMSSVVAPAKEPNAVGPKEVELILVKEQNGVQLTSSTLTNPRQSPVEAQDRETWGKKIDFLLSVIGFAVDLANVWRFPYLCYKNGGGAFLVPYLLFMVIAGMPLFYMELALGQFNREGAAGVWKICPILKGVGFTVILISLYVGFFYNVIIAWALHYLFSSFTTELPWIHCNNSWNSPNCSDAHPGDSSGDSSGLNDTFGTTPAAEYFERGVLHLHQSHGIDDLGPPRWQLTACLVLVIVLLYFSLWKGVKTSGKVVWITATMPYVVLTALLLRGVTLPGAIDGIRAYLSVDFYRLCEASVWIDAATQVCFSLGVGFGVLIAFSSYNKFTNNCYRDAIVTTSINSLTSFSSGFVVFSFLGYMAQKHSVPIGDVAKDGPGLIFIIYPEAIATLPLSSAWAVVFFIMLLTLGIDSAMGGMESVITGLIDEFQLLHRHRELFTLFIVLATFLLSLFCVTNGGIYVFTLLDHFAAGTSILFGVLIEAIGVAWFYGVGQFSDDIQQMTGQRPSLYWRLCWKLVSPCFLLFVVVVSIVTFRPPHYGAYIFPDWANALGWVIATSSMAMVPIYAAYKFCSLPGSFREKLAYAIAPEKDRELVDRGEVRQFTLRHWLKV

The target of assay [10] is rat Serotonin Transporter (SERT), Slc6a4 (gene 25553) (UniProt P31652). Description: NVS_TR_rSERT: NovaScreen (NVS) Transporter Assay for rat Serotonin Transporter (SERT) (AID 2283375). Summed up: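 Steps: rat forebrain membranes dosed with chemical (25 uM duplicate primary; concentration series for actives); 1 h incubation; labelled ligand bound, filtered, counted by scintillation. Activity scored as signal loss vs DMSO.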
Sequence of rat Serotonin Transporter (SERT), Slc6a4 (gene 25553) (P31652 whole entry, looked up): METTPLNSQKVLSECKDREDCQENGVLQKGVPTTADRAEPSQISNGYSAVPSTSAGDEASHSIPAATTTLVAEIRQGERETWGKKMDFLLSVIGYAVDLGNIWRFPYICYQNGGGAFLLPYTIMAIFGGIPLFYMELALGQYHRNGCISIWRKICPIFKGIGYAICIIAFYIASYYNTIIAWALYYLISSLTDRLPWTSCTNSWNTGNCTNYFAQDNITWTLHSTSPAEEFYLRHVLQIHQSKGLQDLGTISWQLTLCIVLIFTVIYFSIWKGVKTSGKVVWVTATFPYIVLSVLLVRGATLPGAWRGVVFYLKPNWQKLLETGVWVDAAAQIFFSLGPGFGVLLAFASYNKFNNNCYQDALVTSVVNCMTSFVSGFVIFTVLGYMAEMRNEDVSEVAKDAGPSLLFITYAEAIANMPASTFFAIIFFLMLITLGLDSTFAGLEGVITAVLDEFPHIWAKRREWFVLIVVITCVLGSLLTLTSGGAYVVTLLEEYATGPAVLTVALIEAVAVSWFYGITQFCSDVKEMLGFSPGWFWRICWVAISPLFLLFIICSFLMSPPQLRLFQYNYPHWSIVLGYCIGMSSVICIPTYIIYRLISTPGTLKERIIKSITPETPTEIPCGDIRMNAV

Inconclusive results are not listed. Active and inactive are the calls of the source. Rule for the calls, unless noted: active = hit-call score of the fitted dose curve at least 0.9, where 1 is the maximum; inconclusive = response in the unintended direction; inactive = score below 0.9.

The term AC50 denotes the concentration at which the activity in the assay is half-maximal.

Sequence of Estrogen receptor (Homo sapiens) (P03372 whole entry, looked up): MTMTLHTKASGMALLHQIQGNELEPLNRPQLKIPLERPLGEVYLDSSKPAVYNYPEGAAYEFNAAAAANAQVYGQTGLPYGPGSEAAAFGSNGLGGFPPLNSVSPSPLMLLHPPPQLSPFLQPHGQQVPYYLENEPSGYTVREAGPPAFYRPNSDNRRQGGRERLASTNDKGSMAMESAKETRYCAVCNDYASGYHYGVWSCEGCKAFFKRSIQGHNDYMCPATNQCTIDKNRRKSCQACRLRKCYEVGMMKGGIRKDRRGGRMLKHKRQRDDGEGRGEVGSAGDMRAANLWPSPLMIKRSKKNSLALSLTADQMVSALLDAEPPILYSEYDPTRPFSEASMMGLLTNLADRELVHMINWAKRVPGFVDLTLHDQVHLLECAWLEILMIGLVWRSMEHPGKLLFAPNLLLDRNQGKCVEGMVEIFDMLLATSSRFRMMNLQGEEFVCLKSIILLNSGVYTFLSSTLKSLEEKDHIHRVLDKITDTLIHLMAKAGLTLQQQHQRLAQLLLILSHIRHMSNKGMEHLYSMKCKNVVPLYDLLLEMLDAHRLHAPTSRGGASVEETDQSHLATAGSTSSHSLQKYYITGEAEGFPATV
Sequence of Retinoic acid receptor RXR-alpha (Homo sapiens) (P19793 whole entry, looked up, the tested form may be a part): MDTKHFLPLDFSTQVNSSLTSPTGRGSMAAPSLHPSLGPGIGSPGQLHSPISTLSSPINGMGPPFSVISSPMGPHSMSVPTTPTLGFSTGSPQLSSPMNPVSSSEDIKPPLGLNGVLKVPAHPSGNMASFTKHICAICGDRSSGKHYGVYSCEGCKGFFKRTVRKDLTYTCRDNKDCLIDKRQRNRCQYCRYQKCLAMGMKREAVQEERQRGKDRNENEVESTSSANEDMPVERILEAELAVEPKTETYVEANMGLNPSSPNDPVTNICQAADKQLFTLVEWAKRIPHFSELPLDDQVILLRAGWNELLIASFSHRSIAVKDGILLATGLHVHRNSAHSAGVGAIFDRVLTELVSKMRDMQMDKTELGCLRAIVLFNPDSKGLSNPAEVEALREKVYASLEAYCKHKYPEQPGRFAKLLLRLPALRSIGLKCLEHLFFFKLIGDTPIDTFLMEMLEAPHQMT
Sequence of Estrogen receptor beta (Homo sapiens) (Q92731 whole entry, looked up, the tested form may be a part): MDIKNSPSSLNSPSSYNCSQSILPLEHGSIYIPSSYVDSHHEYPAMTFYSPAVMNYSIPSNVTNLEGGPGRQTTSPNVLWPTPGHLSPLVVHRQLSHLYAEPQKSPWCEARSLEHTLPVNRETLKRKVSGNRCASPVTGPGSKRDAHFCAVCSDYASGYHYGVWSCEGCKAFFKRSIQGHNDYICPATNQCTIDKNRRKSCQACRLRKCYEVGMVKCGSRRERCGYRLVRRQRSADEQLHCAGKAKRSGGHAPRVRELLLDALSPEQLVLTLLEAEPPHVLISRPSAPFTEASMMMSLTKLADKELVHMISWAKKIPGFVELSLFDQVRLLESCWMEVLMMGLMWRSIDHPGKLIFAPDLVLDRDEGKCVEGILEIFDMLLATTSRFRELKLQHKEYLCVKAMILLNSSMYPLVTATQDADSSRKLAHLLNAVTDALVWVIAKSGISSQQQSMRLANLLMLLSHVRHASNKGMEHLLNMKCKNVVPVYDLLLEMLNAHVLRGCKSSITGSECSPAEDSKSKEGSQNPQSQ
Sequence of human Norepinephrine Transporter (NET), SLC6A2 (gene 6530) (P23975 whole entry, looked up): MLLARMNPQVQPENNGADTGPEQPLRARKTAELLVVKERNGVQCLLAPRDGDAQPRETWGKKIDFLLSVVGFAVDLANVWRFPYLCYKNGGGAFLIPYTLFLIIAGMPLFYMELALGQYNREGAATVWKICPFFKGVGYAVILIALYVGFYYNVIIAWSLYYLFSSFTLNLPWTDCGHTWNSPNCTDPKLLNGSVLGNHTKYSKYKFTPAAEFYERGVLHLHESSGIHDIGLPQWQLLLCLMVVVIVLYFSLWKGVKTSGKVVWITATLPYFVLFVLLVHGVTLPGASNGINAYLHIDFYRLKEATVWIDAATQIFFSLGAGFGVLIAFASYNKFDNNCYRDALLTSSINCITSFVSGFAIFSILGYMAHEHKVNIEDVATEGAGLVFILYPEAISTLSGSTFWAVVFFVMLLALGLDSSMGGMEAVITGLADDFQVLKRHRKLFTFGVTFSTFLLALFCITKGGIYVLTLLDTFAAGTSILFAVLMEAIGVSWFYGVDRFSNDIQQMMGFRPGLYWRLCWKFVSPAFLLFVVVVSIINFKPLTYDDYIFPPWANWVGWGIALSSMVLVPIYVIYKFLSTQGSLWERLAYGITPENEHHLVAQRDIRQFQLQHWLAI
Sequence of Agonist Androgen Response Element (ARE), AR (gene 367) (P10275 whole entry, looked up): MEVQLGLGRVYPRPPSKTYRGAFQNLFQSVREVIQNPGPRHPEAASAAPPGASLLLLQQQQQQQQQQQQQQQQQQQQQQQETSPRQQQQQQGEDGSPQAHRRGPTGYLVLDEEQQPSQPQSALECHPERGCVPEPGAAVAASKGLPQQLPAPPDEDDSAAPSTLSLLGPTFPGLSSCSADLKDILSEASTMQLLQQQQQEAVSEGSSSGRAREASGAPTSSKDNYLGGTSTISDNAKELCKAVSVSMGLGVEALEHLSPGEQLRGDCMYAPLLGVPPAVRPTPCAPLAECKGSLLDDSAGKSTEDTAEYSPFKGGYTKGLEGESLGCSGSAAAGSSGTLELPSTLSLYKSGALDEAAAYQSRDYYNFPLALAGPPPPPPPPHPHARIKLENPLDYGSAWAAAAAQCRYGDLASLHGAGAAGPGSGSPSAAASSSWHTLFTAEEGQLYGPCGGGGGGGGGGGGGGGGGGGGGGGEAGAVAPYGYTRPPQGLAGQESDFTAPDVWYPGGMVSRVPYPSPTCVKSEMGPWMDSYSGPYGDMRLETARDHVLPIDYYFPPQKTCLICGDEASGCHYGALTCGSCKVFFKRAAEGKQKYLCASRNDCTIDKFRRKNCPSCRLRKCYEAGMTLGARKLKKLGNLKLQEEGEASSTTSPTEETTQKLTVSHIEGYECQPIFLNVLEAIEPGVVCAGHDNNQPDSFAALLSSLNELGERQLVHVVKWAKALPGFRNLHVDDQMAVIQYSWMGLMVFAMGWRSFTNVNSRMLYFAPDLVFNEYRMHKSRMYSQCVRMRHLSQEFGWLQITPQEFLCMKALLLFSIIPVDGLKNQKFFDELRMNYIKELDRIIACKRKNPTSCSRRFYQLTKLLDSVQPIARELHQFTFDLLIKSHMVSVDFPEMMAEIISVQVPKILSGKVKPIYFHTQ

As to `C=C(C)C(N)=O`, the molecule was classed as inactive in assay [1], in assay [2], in [3], in assay [4] and in [5].
With `CCOCC(C)O` (centres undefined), the AC50 in assay [6] is 35 µM (active). Also, the outcome in assay [7], in assay [2], in assay [3] and in assay [4] was inactive.
For the molecule `CC1=CCC(C(C)(C)O)CC1` (centres undefined), the molecule was classed as inactive in assay [8], in [2], in assay [3] and in assay [4].
As to `CCCCCCCCCOS(=O)(=O)O`, the AC50 in assay [6] is 12.7 µM (active). Also, the result in assay [2] and in assay [3] was inactive.
For the molecule `CC(=O)CC(=O)N(C)C`, the molecule was classed as inactive in [6], in assay [7], in assay [2] and in assay [3].
`CC(C)(C)c1cccc(O)c1`: the outcome in assay [8], in assay [2], in assay [3] and in [4] was inactive.
With `CCC(=O)OC(C)(C)C1CC=C(C)CC1` (centres undefined), the call in assay [7], in assay [2] and in [3] was inactive.
As to `O=C1OC2(c3ccc(O)cc3Oc3cc(O)ccc32)c2ccccc21`, the outcome in assay [1], in assay [7], in assay [2] and in assay [3] was inactive. The AC50 in assay [6] was 25 µM (active).
On to `CC(CCO)CC(C)(C)C` (centres undefined), for which the result in assay [8], in [2] and in [3] was inactive. In addition, in assay [7], the AC50 was 39 µM (active).
As for `CCC(C)(C)c1cc(O)c(C(C)(C)CC)cc1O`, the call in assay [6] was inactive.
In the case of `CC(C)(CO)CO`, the molecule was classed as inactive in [8], in assay [7], in assay [2], in [3] and in assay [4].
On to `CC(=O)OC(C)(C)C`, for which the result in assay [7], in assay [2], in assay [3] and in assay [4] was inactive.
Turning to `O=S1(=O)CC(Cl)(Cl)C(Cl)(Cl)C1`, the molecule was classed as inactive in assay [6].
For the molecule `OCC=Cc1ccccc1`, the molecule was classed as inactive in assay [7], in assay [2] and in assay [3].
Turning to `OC[C@H]1O[C@@H](O[C@H]2[C@H](O)[C@@H](O)[C@H](O)O[C@@H]2CO)[C@H](O)[C@@H](O)[C@H]1O`, the outcome in assay [8], in assay [7], in assay [2] and in assay [3] was inactive.
Consider `CC/C=C\CCOC(C)OCC` (centres undefined), for which the outcome in assay [6] was inactive.
In the case of `C=CC(C)CCCC(C)(C)O` (centres undefined), the call in assay [7], in assay [2] and in assay [3] was inactive.
Consider `FC(F)(F)c1ccc(Cl)c(Cl)c1`, for which the molecule was classed as inactive in assay [6], in assay [8], in assay [7], in assay [2] and in assay [3].
As to `CCOC(=O)C=Cc1ccccc1`, the molecule was called inactive in [9]. In assay [1], the AC50 was 25 µM (active).
As to `CCCCCCC(C)O` (centres undefined), the molecule was called inactive in [6], in assay [7], in assay [2] and in assay [3].
`CC(=O)C1C(=O)C=C(C)OC1=O` (centres undefined): the result in assay [6], in [7], in assay [2], in assay [3] and in [4] was inactive.
As for `COc1cc(OC)c2ccc(=O)oc2c1`, the call in [8], in assay [7], in [2], in assay [3] and in assay [4] was inactive.
In the case of `COC(=O)C(C)Oc1ccc(Oc2ncc(C(F)(F)F)cc2Cl)cc1` (centres undefined), in [6], the AC50 is 0.164 µM (active). Further, the result in assay [7], in assay [2], in [3] and in [4] was inactive.
Consider `CCCO[Si](OCCC)(OCCC)OCCC`, for which the molecule was called inactive in [7], in assay [2] and in [3].
For `COC(=O)c1cccc(C(=O)OC)c1`, in assay [8], the AC50 is 1.63 µM (active). Also, the call in assay [7], in assay [2], in [3] and in assay [5] was inactive.
In the case of `CC(C)Cc1ccccc1`, in assay [10], the result was inactive.

Source of the values: PubChem BioAssay (EPA / NIEHS).
